Records with an inconclusive call do not appear. A call without a number means that no potency is given here. Activity calls are given as the source filed them. Calls come from the whole dose curve; as a rule, active = well fitted curve in the direction sought with a large enough effect; inconclusive = small, poorly fitted or top-dose-only effect, or another doubt; inactive = no such curve, though single readings can be large; an effect the other way counts as inactive or inconclusive.
Assays:
[1] = S16 Schwann cell viability assay (CellTiter-Glo assay) (AID 624031);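 note: native untransfected S16 rat Schwann cells; cellular ATP luminescence as a viability measure; nearly all actives have a fitted effect of over 70% in size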
Method in brief: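 Rat S16 Schwann cells without reporter constructs received compound or DMSO for 24 h at 37 °C under 5% CO2. Cellular ATP was then quantified by CellTiter-Glo luminescence, with vehicle wells defined as 0% activity and cell-free wells as reference.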

3D7 = test: qHTS profiling for inhibitors of Plasmodium falciparum proliferation (AID 504749); note: nearly all actives have a fitted effect of over 60% in size; note: potency is the fitted concentration of half-maximal effect; details: P. falciparum in erythrocytes, SYBR Green DNA, 72 h; series mostly up to 12.8 µM
Method in brief: (§1)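 SYBR Green fluorescence (ex 485 nm, em 535 nm) reports parasite DNA after 72 h compound exposure of infected red cells at 0.3% parasitemia, 2.5% hematocrit; signal normalized to 0.29 uM artemisinin and vehicle wells.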

AS120 = test: as above; details: P. falciparum in erythrocytes, SYBR Green DNA, 72 h; series mostly up to 12.8 µM
Method in brief: as §1

ATS189 = test: as above; details: P. falciparum in erythrocytes, SYBR Green DNA, 72 h; series mostly up to 12.8 µM
Method in brief: as §1

ATS95 = test: as above; details: P. falciparum in erythrocytes, SYBR Green DNA, 72 h; series mostly up to 12.8 µM
Method in brief: as §1

CP191 = test: as above; details: P. falciparum in erythrocytes, SYBR Green DNA, 72 h; series mostly up to 12.8 µM
Method in brief: as §1

CP192 = test: as above; details: P. falciparum in erythrocytes, SYBR Green DNA, 72 h; series mostly up to 12.8 µM
Method in brief: as §1

CP247 = test: as above; details: P. falciparum in erythrocytes, SYBR Green DNA, 72 h; series mostly up to 12.8 µM
Method in brief: as §1

CP252 = test: as above; details: P. falciparum in erythrocytes, SYBR Green DNA, 72 h; series mostly up to 12.8 µM
Method in brief: as §1

CP262 = test: as above; details: P. falciparum in erythrocytes, SYBR Green DNA, 72 h; series mostly up to 12.8 µM
Method in brief: as §1

CP265 = test: as above; details: P. falciparum in erythrocytes, SYBR Green DNA, 72 h; series mostly up to 12.8 µM
Method in brief: as §1

CP266 = test: as above; details: P. falciparum in erythrocytes, SYBR Green DNA, 72 h; series mostly up to 12.8 µM
Method in brief: as §1

CP268 = test: as above; details: P. falciparum in erythrocytes, SYBR Green DNA, 72 h; series mostly up to 12.8 µM
Method in brief: as §1

CP305 = test: as above; details: P. falciparum in erythrocytes, SYBR Green DNA, 72 h; series mostly up to 12.8 µM
Method in brief: as §1

CP329 = test: as above; details: P. falciparum in erythrocytes, SYBR Green DNA, 72 h; series mostly up to 12.8 µM
Method in brief: as §1

ICS = test: as above; details: P. falciparum in erythrocytes, SYBR Green DNA, 72 h; series mostly up to 12.8 µM
Method in brief: as §1

N140 = test: as above; details: P. falciparum in erythrocytes, SYBR Green DNA, 72 h; series mostly up to 12.8 µM
Method in brief: as §1

PC15 = test: as above; details: P. falciparum in erythrocytes, SYBR Green DNA, 72 h; series mostly up to 12.8 µM
Method in brief: as §1

PC49 = test: as above; details: P. falciparum in erythrocytes, SYBR Green DNA, 72 h; series mostly up to 12.8 µM
Method in brief: as §1

TAB109 = test: as above; details: P. falciparum in erythrocytes, SYBR Green DNA, 72 h; series mostly up to 12.8 µM
Method in brief: as §1

Compound	outcome [1]	Potency (3D7)	Potency (AS120)	Potency (ATS189)	Potency (ATS95)	Potency (CP191)	Potency (CP192)	Potency (CP247)	Potency (CP252)	Potency (CP262)	Potency (CP265)	Potency (CP266)	Potency (CP268)	Potency (CP305)	Potency (CP329)	Potency (ICS)	Potency (N140)	Potency (PC15)	Potency (PC49)	Potency (TAB109)
CC[C@H](CO)NCCN[C@@H](CC)CO	inactive	inactive	inactive	inactive	inactive	inactive	inactive	inactive	inactive	inactive	inactive	inactive	inactive	inactive	inactive	inactive	inactive	inactive	inactive	inactive
NC(=O)c1cc[n+](CC2=C(C(=O)[O-])N3C(=O)[C@@H](NC(=O)Cc4cccs4)[C@@H]3SC2)cc1	inactive	inactive	inactive	inactive	inactive	inactive	inactive	inactive	inactive	inactive	inactive	inactive	inactive	inactive	inactive	inactive	inactive	inactive	inactive	inactive
Cc1ccc(S(=O)(=O)NC(=O)NN2C[C@H]3CCC[C@@H]3C2)cc1	inactive	inactive	inactive	inactive	inactive	inactive	inactive	inactive	inactive	inactive	inactive	inactive	inactive	inactive	inactive	inactive	inactive	inactive	inactive	inactive
CC1(C)O[C@H]2C[C@@H]3[C@H]4CCC5=CC(=O)CC[C@@]5(C)[C@]4(F)[C@@H](O)C[C@@]3(C)[C@@]2(C(=O)CCl)O1	inactive	3.98 µM (active)	3.98 µM (active)	3.55 µM (active)	1.58 µM (active)	3.16 µM (active)		3.98 µM (active)	3.55 µM (active)		3.98 µM (active)	inactive			inactive	0.891 µM (active)	2.51 µM (active)	3.55 µM (active)	inactive	1.41 µM (active)
CC(=O)OCC(=O)[C@@]1(O)[C@H](C)C[C@@H]2[C@H]3CCC4=CC(=O)C=C[C@]4(C)[C@]3(F)[C@@H](O)C[C@@]21C	inactive	inactive	inactive	inactive	inactive	inactive	inactive	inactive	inactive	inactive	inactive	inactive	inactive	inactive	inactive	inactive	inactive	inactive	inactive	inactive
C=CC1=C(C(=O)O)N2C(=O)[C@@H](NC(=O)/C(=N\OCC(=O)O)c3csc(N)n3)[C@@H]2SC1	inactive	inactive	inactive	inactive	inactive	inactive	inactive	inactive	inactive	inactive	inactive	inactive		inactive	inactive	inactive	inactive	inactive	inactive	inactive
CCCC[C@H](CC)CN1CN(C[C@@H](CC)CCCC)CC(C)(N)C1	inactive	inactive	inactive	inactive	inactive	inactive	inactive	inactive	inactive	inactive	inactive	inactive	inactive	inactive	inactive	4.47 µM (active)	inactive	inactive	inactive	inactive
C[C@H]1CC[C@]2(OC1)O[C@@H]1C[C@@H]3[C@@H]4CC[C@H]5C[C@@H](O)CC[C@]5(C)[C@@H]4CC(=O)[C@@]3(C)[C@H]1[C@@H]2C	inactive	inactive	inactive	inactive	inactive	inactive	inactive	inactive	inactive	inactive	inactive	inactive	inactive	inactive	inactive	inactive	inactive	inactive	inactive	inactive
COCC(=O)Nc1c(I)c(C(=O)NC[C@@H](O)CO)c(I)c(C(=O)N(C)C[C@@H](O)CO)c1I	inactive	inactive	inactive	inactive	inactive	inactive	inactive	inactive	inactive	inactive	inactive	inactive	inactive	inactive	inactive	inactive	inactive	inactive	inactive	inactive
CCC[C@@H]1O[C@@H]2C[C@@H]3[C@H]4CCC5=CC(=O)C=C[C@@]5(C)[C@H]4[C@H](O)C[C@@]3(C)[C@@]2(C(=O)CO)O1		7.94 µM (active)	11.2 µM (active)	7.08 µM (active)		11.2 µM (active)		8.91 µM (active)	11.2 µM (active)	inactive			inactive	inactive	inactive	6.31 µM (active)				7.94 µM (active)
CC(=O)C[C@H](c1ccc([N+](=O)[O-])cc1)c1c(O)c2ccccc2oc1=O	inactive	inactive	inactive	inactive	inactive	inactive	inactive	inactive	inactive	inactive	inactive	inactive	inactive	inactive	inactive	inactive	inactive	inactive	inactive	inactive
COC(=O)C1=C(C)NC(C)=C(C(=O)OC(C)C)[C@H]1c1cccc2nonc12	inactive						inactive				inactive	inactive				3.55 µM (active)	3.16 µM (active)	inactive	inactive	
NCc1ccccc1CC(=O)N[C@@H]1C(=O)N2C(C(=O)O)=C(CSc3nnnn3CC(=O)O)CS[C@@H]12	inactive	inactive	inactive	inactive	inactive	inactive	inactive	inactive	inactive	inactive	inactive	inactive	inactive	inactive	inactive	inactive	inactive	inactive	inactive	inactive
CN(C/C=C\c1ccccc1)Cc1cccc2ccccc12		inactive	inactive	inactive	inactive	inactive	inactive	inactive	inactive	inactive	inactive	inactive	inactive	inactive	inactive	11.2 µM (active)	inactive	inactive	inactive	inactive
CN1CCN([C@@H](c2ccccc2)c2ccc(Cl)cc2)CC1		inactive				inactive	inactive	inactive	inactive	inactive		inactive		inactive	inactive	3.16 µM (active)	inactive	inactive	inactive	inactive
COc1cc2nc(N3CCN(C(=O)[C@@H]4COc5ccccc5O4)CC3)nc(N)c2cc1OC	inactive			inactive		7.94 µM (active)			inactive		inactive	inactive	inactive	inactive				inactive	inactive	
Clc1ccc([C@H](Cn2ccnc2)OCc2csc3c(Cl)cccc23)c(Cl)c1	inactive	3.55 µM (active)	2.51 µM (active)							inactive		inactive	inactive			2 µM (active)	3.98 µM (active)			
CC(C)NC[C@H]1CCc2cc(CO)c([N+](=O)[O-])cc2N1	inactive	inactive	inactive	inactive	inactive	inactive	inactive	inactive	inactive		inactive	inactive	inactive	inactive	inactive	inactive	inactive	inactive	inactive	inactive
CN(C)CCOC(=O)[C@@H](c1ccccc1)C1(O)CCCC1	inactive	inactive	inactive	inactive	inactive	inactive	inactive		inactive	inactive	inactive		inactive	inactive	inactive	inactive	inactive	inactive	inactive	inactive
CC(=O)O[C@]1(C(C)=O)CC[C@@H]2[C@@H]3C=C(C)C4=CC(=O)CC[C@@]4(C)[C@H]3CC[C@]21C	inactive	inactive	inactive	inactive	inactive	inactive	inactive	inactive	inactive	inactive	inactive	inactive	inactive	inactive	inactive		inactive	inactive	inactive	inactive
OCCN1CCN(CCC=C2c3ccccc3Sc3ccc(Cl)cc32)CC1						3.98 µM (active)						inactive	inactive	inactive		4.47 µM (active)				
CCC(=O)O[C@@]1(C(=O)SCF)[C@@H](C)C[C@H]2[C@@H]3C[C@@H](F)C4=CC(=O)C=C[C@@]4(C)[C@]3(F)[C@@H](O)C[C@]21C	inactive						inactive	inactive		inactive		inactive	inactive	inactive	inactive	2.51 µM (active)	3.98 µM (active)			
C[C@H](C(=O)O)c1cccc(Oc2ccccc2)c1		inactive	inactive	inactive	inactive	inactive	inactive	inactive	inactive	inactive	inactive	inactive	inactive	inactive	inactive	inactive	inactive	inactive	inactive	inactive
C=CCN1C(=CCO)[C@H]2C[C@H]3[C@@H]1CC[C@@]31c3ccccc3N3C=C4[C@@H]5N(/C=C/2[C@H]31)c1ccccc1[C@]51CC[C@H]2[C@H]1C[C@@H]4/C(=C/CO)N2CC=C	inactive	inactive	inactive	inactive	inactive	inactive	inactive	inactive	inactive	inactive	inactive	inactive	inactive	inactive	inactive	inactive	inactive	inactive	inactive	inactive

From PubChem BioAssay (NCATS)
